# Data: PubChem BioAssay AID1030 (National Center for Advancing Translational Sciences (NCATS), 2008)
# Hit rate of the full screen: of about 220,000 compounds, about 16,000 (7.3%) were called active. Where a call stands in place of a potency, no number is given. Not shown: some 25% with an inconclusive outcome. Calls come from the whole dose curve; as a rule, active = well fitted inhibition curve with a large enough effect (not every such curve was filed as active); inconclusive = small, poorly fitted or top-dose-only effect, or another doubt; inactive = no such curve, though single readings can be large or run the other way. The sample as a whole holds a higher share of actives than the screen did.
# Target: Aldehyde dehydrogenase 1A1 (Homo sapiens) (UniProt P00352)
# Test: qHTS Assay for Inhibitors of Aldehyde Dehydrogenase 1 (ALDH1A1)
# Details: Purified ALDH1A1, NADH fluorescence, propionaldehyde substrate; series mostly up to 75.3 µM
# Potency is the fitted concentration of half-maximal effect.
# Chain of Aldehyde dehydrogenase 1A1 (Homo sapiens) (P00352 whole entry, looked up): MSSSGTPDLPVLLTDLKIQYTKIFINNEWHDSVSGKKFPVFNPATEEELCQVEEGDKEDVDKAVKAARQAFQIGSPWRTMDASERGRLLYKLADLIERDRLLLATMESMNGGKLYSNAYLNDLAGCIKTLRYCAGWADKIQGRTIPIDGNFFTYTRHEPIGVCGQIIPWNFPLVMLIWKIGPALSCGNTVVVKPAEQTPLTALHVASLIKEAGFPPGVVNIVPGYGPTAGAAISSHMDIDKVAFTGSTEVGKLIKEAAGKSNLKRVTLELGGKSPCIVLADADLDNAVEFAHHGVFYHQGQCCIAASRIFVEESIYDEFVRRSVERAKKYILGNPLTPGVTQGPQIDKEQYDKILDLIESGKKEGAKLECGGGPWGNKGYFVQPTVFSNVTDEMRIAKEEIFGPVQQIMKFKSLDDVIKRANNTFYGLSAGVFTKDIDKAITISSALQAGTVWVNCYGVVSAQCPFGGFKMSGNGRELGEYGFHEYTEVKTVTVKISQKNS
row,SMILES,Potency
1,COc1ccc(C(=O)Nc2ccc3nc(N4CCCCC4)cc(C)c3c2)cc1OC,inactive
2,CCOCCCNCc1ccc(OCc2ccc(F)cc2)c(OC)c1,inactive
3,CCn1cnc2scc(-c3ccc(C)c(C)c3)c2c1=O,inactive
4,CCOC(=O)c1ccc(-c2ccc(C(=O)Nc3cccnc3)o2)cc1,22.4 µM (active)
5,CC(=O)Nc1sc2c(c1C(c1cccc(F)c1)N1CCN(CCO)CC1)CCCC2 (stereo not drawn),inactive
6,Cc1ccc(NC(=O)Nc2ccccc2)c(Br)c1,inactive
7,Cn1cnnc1SCC(=O)NNC(=O)COc1ccc(Br)cc1,inactive
8,CSc1sc(C(=O)NNC(=O)c2ccc(Cl)cc2)c2c1C=CCC2,inactive
9,O=C(N/N=C/c1ccc([N+](=O)[O-])cc1)c1c[nH]c2ccccc12,inactive
10,COc1ccc(C2CC(c3cccs3)=NN2C(=O)CSc2nncs2)cc1OC (stereo not drawn),inactive
11,N#Cc1c(N)sc2c1CCN(C(=O)OCc1ccccc1)C2,10 µM (active)
12,CC1CCN(c2nc3c(c(=O)[nH]c(=O)n3C)n2CCCc2ccccc2)CC1,31.6 µM (active)
13,O=C(COC(=O)[C@H](Cc1ccccc1)NC(=O)c1cccs1)Nc1cc(F)ccc1F,14.1 µM (active)
14,O=c1oc2ccccc2cc1-c1csc(Nc2ccc(O)cc2)n1,inactive
15,Cc1ccc(NC(=S)N(Cc2ccco2)C(C)c2cccs2)cc1 (stereo not drawn),inactive
16,COC(=O)c1cc(C(=O)OCC(=O)Nc2cc(C)on2)cc([N+](=O)[O-])c1,inactive
17,COC(=O)c1sccc1NC(=O)c1csc2c1CCCC2,22.4 µM (active)
18,Cc1c(Br)c([N+](=O)[O-])nn1CC(=O)Nc1sc2c(c1C(=O)OC(C)C)CCC(C)C2 (stereo not drawn),inactive
19,Cc1cc([N+](=O)[O-])ccc1NC(=O)c1ccc(NC(=O)C(C)C)cc1,inactive
20,N=c1c2c3c(sc2ncn1N)CCCC3,inactive
21,CN(C)C(=O)c1nc2ccc(Cl)cn2c1CN1CCN(c2ncccn2)CC1,inactive
22,O=C(NCc1ccccc1Cl)C1CCCO1 (stereo not drawn),inactive
23,O=C(COC(=O)c1ccccc1C(=O)N1CCN(c2ccccc2)CC1)NCc1ccccc1,inactive
24,COC(=O)c1ccc(/C=N/N2C(C)CCCC2C)cc1 (stereo not drawn),inactive
25,Cc1[nH]c2ccccc2c1C(=O)COC(=O)C(C)C,inactive
26,C/C(=N/Nc1ccc(Cl)cc1)c1cnnc(-c2ccccc2)n1,inactive

row,SMILES,Potency
1,CCC(=O)Nc1sc(C(=O)Nc2ccccc2)c(C)c1C(=O)OC,inactive
2,O=C(N/N=C\c1cc(Br)c(Br)o1)C1COc2ccccc2O1 (stereo not drawn),17.8 µM (active)
3,CCN(CCn1cccn1)C(=O)CC1C(=O)NCCN1Cc1cccc(OC)c1OC (stereo not drawn),inactive
4,CN(C)c1nnnn1-c1ccc(Cl)cc1,inactive
5,O=C(Nn1c(-c2ccccc2)nc2ccccc2c1=O)c1ccc([N+](=O)[O-])cc1,inactive
6,CN(C)S(=O)(=O)c1cccc(NC(=O)COC(=O)c2cc(=O)[nH]c(=O)[nH]2)c1,inactive
7,Cn1c(=O)cc(OCC(=O)N2CCN(c3ccccc3F)CC2)c2ccccc21,inactive
8,CCN(CC)CCNC(=O)c1ccc(NC(=O)c2c(F)cccc2Cl)cc1,inactive
9,COc1ccc(/C=N/NC(=O)c2ccncc2)cc1CN1CCCc2ccccc21,inactive
10,CC(C)NC(=O)NCCCCCCS(C)=O (stereo not drawn),inactive
11,CC(C)CC(=O)NC(=S)Nc1ccc(F)cc1F,inactive
12,COc1cccc(NC(=O)c2nn(-c3ccc(OC)cc3OC)c(=O)c3ccccc23)c1,inactive
13,COc1ccc(S(=O)(=O)N2CCN(C(=O)c3cc(C)oc3C)CC2)cc1,inactive
14,CCN(CC)P(=O)(/C(Cl)=C\Nc1c(C)n(C)n(-c2ccccc2)c1=O)N(CC)CC,17.8 µM (active)
15,CC1CCCCC1NC(=O)CO/N=C/c1ccc(OC(F)F)cc1 (stereo not drawn),inactive
16,C=C(C)CNC(=S)Nc1ccc(S(=O)(=O)Nc2cnc3ccccc3n2)cc1,inactive
17,O=C(CN1C(=O)/C(=C\c2ccc(C(F)(F)F)cc2)Sc2ccccc21)NCc1ccco1,inactive
18,CC(C)C(=O)Nc1oc(-c2ccccc2)cc1C#N,inactive
19,CC(C)(C)C(=O)CSc1nc2ccccc2o1,inactive
20,COc1cccc(NC(=O)CN(C)CC(=O)Nc2ccc3c(c2)CCC3)c1,inactive
21,CCCCOc1ccc(N(CC(=O)NC(C)C)C(=O)CCC(=O)Nc2ccccn2)cc1,inactive
22,CCC(C)[C@@H](C(=O)N1CCNCC1)n1cc(CCCCN)nn1 (stereo partly drawn),inactive
23,O=S(=O)(NCCc1ccccc1)c1ccccc1,inactive
24,CC(c1ccco1)N(C(=O)c1ccc(S(=O)(=O)N2CCCCC2)cc1)c1ccccn1 (stereo not drawn),12.6 µM (active)
25,COCOc1cc(OC)ccc1C(=O)/C=C/c1ccc([N+](=O)[O-])cc1,inactive
26,CCOc1cnc(C(=O)NNC(=O)c2ccccc2Br)o1,inactive

row,SMILES,Potency
1,COc1ccccc1CNC(=O)C1Cc2ccccc2C(=O)O1 (stereo not drawn),inactive
2,CCSc1ncnc2c(C#N)c3n(c12)CCCCC3,12.6 µM (active)
3,Cc1cc(C)nc(Nc2ncn[nH]2)n1,inactive
4,COC(=O)Cc1csc(Nc2c(C)n(C)n(-c3ccccc3)c2=O)n1,inactive
5,Cc1cc(C)n(-c2nc(C(F)(F)F)nc3ccccc23)n1,inactive
6,OC1CCCN(c2ncnc3c2nnn3Cc2c(F)cccc2Cl)C1 (stereo not drawn),7.94 µM (active)
7,C/C(=N/NC(=O)CSc1ccccn1)c1ccc([N+](=O)[O-])cc1,20 µM (active)
8,COc1ccc(OC)c(S(=O)(=O)Nc2ccccc2F)c1,inactive
9,COC(=O)c1cc(NC(=O)CN2CCN(C(C)=O)CC2)cc(C(=O)OC)c1,inactive
10,CCOc1ccc(C(=O)NC2CCN(CC(=O)NCc3cccs3)CC2)cc1,inactive
11,O=C(Nc1ccc(NC(=O)c2ccco2)c(Cl)c1)c1cccc([N+](=O)[O-])c1,inactive
12,O=C(CCl)NNc1cccc(Cl)n1,10 µM (active)
13,COc1ccc(C(=O)Oc2cc(/C=N/NS(=O)(=O)c3ccc(C)cc3)ccc2OC)cc1,inactive
14,CSCCC(NC(=O)C1CCC(C)CC1)C(=O)NCc1ccco1 (stereo not drawn),inactive
15,COc1ccc(-n2c(C)nc3c(cnn3-c3ccccc3)c2=O)cc1,inactive
16,CCOc1cc(/C=C2/C(=N)N3OC(C)=CC3=NC2=O)ccc1OC,inactive
17,CSc1nsc(SC)c1NC(=O)OC1CCCCC1,20 µM (active)
18,Cc1ccc(N(C(=O)Cc2cccs2)C(C(=O)NCC2CCCO2)c2ccncc2)cc1 (stereo not drawn),inactive
19,CC(C)n1c(-c2ccncc2)n[nH]c1=S,inactive
20,COC(=O)C(=Nc1ccccc1)/C(C(=O)C(=O)N(C)c1ccccc1)=C(\O)c1ccc(Cl)cc1,25.1 µM (active)
21,CCOC(=O)Cn1c(=O)oc2cc(S(=O)(=O)N(C)Cc3ccco3)ccc21,15 µM (active)
22,Cc1ccc(S(=O)(=O)/N=C(\N)c2ccc(F)cc2)cc1,inactive
23,COc1ccc(-n2c(C)cc(C(=O)CN3C(=O)NC4(CCc5ccccc54)C3=O)c2C)cc1 (stereo not drawn),inactive
24,NC(=O)COc1ccc(C23CC4CC(CC(C4)C2)C3)cc1,inactive
25,Cc1cc(/C=N/n2cnnc2)c(C)n1-c1cccc(C(=O)O)c1,inactive
26,Cc1nnc(CN(C)Cc2cn[nH]c2-c2ccc(-c3ccccc3)cc2)o1,12.6 µM (active)
